# Assay results taken from PubChem BioAssay AID2685 (National Center for Advancing Translational Sciences (NCATS), 2010).
# Among all 320,000 compounds or so, about 2,100 (0.66%) were called active. Not shown: some 53% with an inconclusive outcome. This is one part of a sample in which actives are shown more often than they occur. Calls follow the shape of the dose curve; as a rule, active = well fitted inhibition curve with a large enough effect in the signal ratio, with a control signal flat (not every such curve was filed as active); inconclusive = small, poorly fitted or top-dose-only effect, or effect the other way, or a change in a side signal; inactive = flat fitted curve, though single readings scatter; the % refers to the signal ratio.
# Assay: qHTS Assay for Lipid Storage Modulators in Drosophila S3 Cells;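 as to cell number change: cells counted by Cell Tracker Red CMTPX staining in the red channel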; as to lipid storage change, negative = inhibition: % is scaled to controls: 0 for no effect and ±100 for the full control effect
# Conditions: BODIPY lipid droplet fluorescence, 18-24 h, cells fed with added oleic acid; cell number change: measured here: cell count max response; series mostly up to 46.1 µM
# Method in brief: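 Drosophila S3 cells loaded with oleic acid (400 uM, as added) and compounds at several concentrations; lipid droplets imaged by 488-nm laser-scanning cytometry, 500–530 nm intensity and object ratio to cell channel. Percent activity normalized to 20 uM Triacsin C.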
# Potency is read from the fitted curve at half-maximal effect.
Structure (SMILES),Potency,cell number change [%],"lipid storage change, negative = inhibition"
COc1ccc(/C=C/C(=O)N2CCN(c3ccccn3)CC2)c(OC)c1OC,inactive,5.19,
CCOc1ccc(C(=O)NNC(=O)c2cc(S(=O)(=O)N3CCOCC3)ccc2Cl)cc1,25.9 µM (active),8.57,
O=C(N/N=C/c1ccc([N+](=O)[O-])s1)c1ccccc1,inactive,,
CN1CCN(S(=O)(=O)c2cccc(C(=O)Nc3cc(C(F)(F)F)ccc3N3CCCC3)c2)CC1,inactive,1.88,
Cc1ccc(Nc2cc(C)nc3ncnn23)c(Cl)c1,inactive,1.99,
CCOc1ccc(S(=O)(=O)N2CCN(C(=O)c3cc(C4CC4)nn3-c3ccccc3)CC2)cc1,inactive,-18,
CCCn1c(=N)n(CC(O)c2ccco2)c2ccccc21 (stereo unspecified),inactive,16.8,
COc1ccc(Br)cc1CNC(=O)CCC(=O)n1nc(C)c2ccccc21,inactive,-11.3,
O=c1oc(-c2cc3ccccc3o2)nc2sc3c(c12)CCCC3,inactive,-5.74,
CC(=O)Nc1ccc(-c2csc(NC(=O)C3=COCCO3)n2)cc1,,,-16.5% [at 0.0737 µM] (inactive)
N=c1c(C(=O)NCCN2CCOCC2)cc2c(=O)n3ccccc3nc2n1CCc1ccccc1,inactive,15.8,
COc1ccc(S(=O)(=O)NCC2CCCO2)cc1NC(=O)c1ccccc1F (stereo unspecified),25.9 µM (active),-5.13,
CN1CCN(C(=O)CCCN2C(=O)/C(=C/c3ccccc3)SC2=S)CC1,8.2 µM (active),3.91,
O=C(Nc1ccc2ccccc2c1)c1ccc2[nH]c(=O)c(=O)[nH]c2c1,inactive,-10.4,
COc1ccc(N(CC(=O)NCc2ccco2)S(=O)(=O)c2ccccc2)cc1,inactive,3.25,
Cc1ccc(NC(=O)CNc2cccc(S(=O)(=O)N3CCCCC3)c2)cc1F,1.46 µM (active),,
O=C(CN1C(=O)c2ccccc2C1=O)Nc1ccc(-c2nc3ccccc3o2)cc1,inactive,,
Cc1cc(C)cc(OCC(=O)OCC(=O)NCc2ccco2)c1,23.1 µM (active),10.8,
Fc1ccc(-c2csc(-c3cccnc3)n2)cc1F,inactive,,
CN(C(=O)c1ccc(Cl)c(S(=O)(=O)N2CCOCC2)c1)c1ccccc1C(=O)O,0.82 µM (active),-5.89,
COc1ccc(-n2nc(C(=O)NCC(=O)N3CCN(Cc4ccccc4)CC3)c3ccccc3c2=O)c(OC)c1,inactive,10.3,
CC(C)CCn1c(CN(C)Cc2ccccc2)nc2c1c(=O)n(C)c(=O)n2C,inactive,-8.94,
CCc1ccccc1N(CC(=O)Nc1cccc(N(C)S(C)(=O)=O)c1)S(C)(=O)=O,inactive,5.08,
O=C(Nc1ccc(OC(F)F)cc1)c1ncc(Cl)c(Cl)c1Cl,inactive,21.1,

Structure (SMILES),Potency,cell number change [%],"lipid storage change, negative = inhibition"
CC(O)/C=C/c1ccc2ccccc2n1 (stereo unspecified),inactive,-12.5,
Nc1c(C(=O)c2cccs2)sc2nsc(SCCN3CCCCC3)c12,13 µM (active),11.5,
CC(C)c1ccc(NC(=O)N2CCOCC2)cc1,inactive,-1.06,
CS(=O)(=O)c1ccc2nc(NC(=O)c3cccc(Cl)c3)sc2c1,inactive,5.93,
CN(C)C(=O)NC(Nc1ccc(Cl)cc1Cl)C(Cl)(Cl)Cl (stereo unspecified),inactive,,
Cc1nc2nc[nH]n2c(=O)c1CCOC(=O)c1c(F)cccc1F,inactive,-14,
O=C(Nc1cccc(-c2csc(Nc3cccc(C(F)(F)F)c3)n2)c1)c1cc([N+](=O)[O-])cc(C(F)(F)F)c1,inactive,-14.2,
CCCOc1cccc(C(=O)N(Cc2ccco2)C2CCS(=O)(=O)C2)c1 (stereo unspecified),inactive,-9.39,
O=C(CCC1COc2ccccc2O1)NCC1COc2ccccc2O1 (stereo unspecified),inactive,8.2,
O=C(Nc1ccc(F)cc1)c1cccc(N2C(=O)C3C4C=CC(C4)C3C2=O)c1 (stereo unspecified),inactive,-17.9,
Nn1c(SCC(=O)NC2CCCCC2)nnc1-c1ccc(Cl)cc1,inactive,17.9,
O=C(c1ccc(NC(=O)C2(c3ccccc3)CCOCC2)cc1)N1CCOCC1,23.1 µM (active),-1.58,
c1ccc(Cc2cc[n+](Cc3ccccn3)cc2)cc1,inactive,3.79,
CC(C)C(c1nnnn1C1CCCC1)N(C)C1CCCCC1 (stereo unspecified),5.17 µM (active),-2.08,
CCOC(=O)c1c(NC(=O)c2ccccc2C(=O)O)sc2c1CCC2,inactive,7.14,
CCN=C1S/C(=C\c2cc(Br)c(O)c(OC)c2)C(=O)N1CC,inactive,-10.5,
Cc1cc(=O)[nH]c(SCC(=O)N2CCCCC2)n1,inactive,4.95,
CS(=O)(=O)c1cccc(C(=O)NCc2ccccc2)c1,inactive,,
COc1cc(NC(=O)C2CC(c3c(F)cccc3Cl)=NO2)cc(OC)c1OC (stereo unspecified),11.6 µM (active),-15.1,
COc1ccc(NC(=O)C2=CC(c3ccc(C)cc3)=NS(=O)(=O)N2C)cc1OC,inactive,-8.07,
COc1cccc(-c2nc(CS(=O)(=O)CC(=O)NCc3ccccc3)c(C)o2)c1,inactive,1.69,
c1cncc(-c2cn(C[C@H]3CC[C@@H]([C@@H]4CC[C@H](Cn5cc(-c6cccnc6)nn5)O4)O3)nn2)c1,14.6 µM (active),9.88,
CC(C)(C)c1cc(OC(=O)c2ccncc2)ccc1O,inactive,-10.2,
Cc1ccc(S(=O)(=O)Nc2ccc3nc(N)sc3c2)cc1,inactive,-27.3,

Structure (SMILES),Potency,cell number change [%],"lipid storage change, negative = inhibition"
Cc1ccc(C(=O)C[n+]2cccc(C(N)=O)c2)cc1,inactive,8.69,
C1CCC(Nc2nc3nonc3nc2N2CCSCC2)C1,inactive,-7.42,
CC1=C(C(=O)NC2CCCc3c2cnn3-c2cc(F)cc(F)c2)OCCO1 (stereo unspecified),inactive,4.32,
COc1ccc(NS(=O)(=O)c2ccc(N3CCN(CCO)CC3)c([N+](=O)[O-])c2)cc1,10.3 µM (active),-29.2,
COC(=O)Cn1nc(-c2ccc(C)cc2)c2ccccc2c1=O,inactive,9.56,
CCCCn1c(=O)[nH]c(=O)c2c1nc(-c1ccc(-c3ccccc3)cc1)n2C,3.66 µM (active),-2.7,
Cc1cccc(N(CC(=O)NC2CC3CCC2C3)S(=O)(=O)c2ccccc2)c1 (stereo unspecified),20.6 µM (active),-12.9,
Cc1ccc(N(CC(N)=O)C2SC(=O)NC2=O)cc1 (stereo unspecified),inactive,8.58,
NC(=O)CSc1nc(N)c2c3c(sc2n1)CCCCC3,inactive,-16.5,
Cc1c(NC(=O)C(C)N2C(=O)C3CCCCC3C2=O)c(=O)n(-c2ccccc2)n1C (stereo unspecified),inactive,9.88,
CC1Cc2ccccc2N1C(=O)CNc1ccccc1N1CCCCC1 (stereo unspecified),inactive,1.48,
CC(C)OCCCNC(=O)C(NC(=O)c1ccc(Cl)cc1)C(C)C (stereo unspecified),inactive,4.94,
CCCS(=O)(=O)c1nc(S(=O)(=O)c2ccc(C)cc2)c(N2CCN(C)CC2)s1,inactive,,
CC(=O)NC1=NN(C(C)=O)C(C)(CS(=O)(=O)c2ccc(Cl)cc2)S1 (stereo unspecified),inactive,-3.99,
Cc1ccc(NC(=O)c2cccc(C(F)(F)F)c2)cc1NC(=O)c1[nH]cnc1C(N)=O,0.517 µM (active),-5.2,
COCCn1ccc2c(OCC(=O)NCc3ccccc3)cccc2c1=O,inactive,-6.52,
CCOC(=O)C1CCCN(S(=O)(=O)c2ccc(Br)s2)C1 (stereo unspecified),inactive,-14.8,
O=C(Nc1nnc(-c2cccs2)o1)C1CC1,inactive,-5.18,
CN1C(=O)C(O)(CC(=O)/C=C\c2ccc3c(c2)OCO3)c2ccccc21 (stereo unspecified),0.366 µM (active),-43.9,
Cc1oc(/N=C/c2ccccc2O)c(C#N)c1C,inactive,-11.3,
Cn1cc(CN2CCC(CO)CC2)c(-c2ccc(Oc3ccccc3)cc2)n1,inactive,-5.37,
CCO[C@@H]1OC(C(=O)NC2CC2)=C[C@H](c2csc3ccccc23)[C@H]1CCCO,inactive,0.265,
O=C(c1ccccc1)N1CCN(c2ccccc2F)CC1,inactive,,
CCOC(=O)C1CCN(C(=O)CSc2c3c(nc4ccccc24)CCC3)CC1,inactive,8.19,

Structure (SMILES),Potency,cell number change [%],"lipid storage change, negative = inhibition"
CCN1C(=O)[C@@H]2[C@@H](c3ccc(-c4ccc5c(c4)OCO5)c(OC)c3)N3CCC[C@@]3(C(=O)OC)[C@@H]2C1=O,inactive,-1.65,
COc1nc(NCCN2CCOCC2)nc(Nc2ccccc2)n1,inactive,-13.7,
CCCCNC(=S)N/N=C/c1sccc1C,inactive,-1.93,
CC(=O)N/N=C(\C)CC(=O)Nc1cccc2c1CCCC2,inactive,-11.4,
CCNc1nc(N)nc(-c2cc(Cl)ccc2OC)n1,3.66 µM (active),-11.6,
CCOc1ccc(N(CC(=O)NC(C(C)C)C(C)C)S(=O)(=O)c2ccc(OC)c(OC)c2)cc1,inactive,14,
O=C(Nc1ccncc1)OCc1ccccc1,inactive,-15,
CSc1nc(-c2ccccc2)nc(C(Cl)Cl)n1,8.2 µM (active),-22.1,
CC(C)(C)[C@H]1CCC(=O)N([C@H](CN=[N+]=[N-])Cc2ccccc2)CC1,inactive,22,
O=C(NNS(=O)(=O)c1ccccc1)c1cnn(-c2ccccc2)c1-n1cccc1,inactive,9.3,
O=C(Nc1cccc(NC(=O)c2ccccc2Cl)c1)c1ccc([N+](=O)[O-])o1,inactive,,
COc1ccc(N2CCN(C(=O)CSc3nnc(C)c(=O)[nH]3)CC2)cc1,29.1 µM (active),2.46,
Cc1ccccc1-n1ncc2c1CC(C)(C)CC2NC(=O)CSc1ccncc1 (stereo unspecified),0.461 µM (active),-2.05,
Cc1cc(C)cc(NC(=O)N2CCC(NC(=O)c3ccccc3C)CC2)c1,inactive,4.64,
CCn1cc([N+](=O)[O-])c(C(=O)N2CCCC2)n1,29.1 µM (active),-10.5,
C=C1CCN(C(C(=O)OC)C(C)C)S(=O)(=O)c2ccccc21 (stereo unspecified),inactive,0.159,
CC(C)(C)OC(=O)[C@H](Cc1ccccc1)NC(=O)c1[nH]cnc1C(=O)Nc1ccc(Cl)cc1,inactive,-19.3,
CCCCC(CC)C(=O)Nc1ccc(Nc2ccccc2)cc1 (stereo unspecified),inactive,-8.16,
CC(C)(C)c1ccc(/C=N/NC(=O)C2CCCC2)cc1,inactive,-15.9,
COc1ccccc1CNC(=O)COc1cc2c(c3oc(=O)cc(C)c13)CCC(C)(C)O2,inactive,5.31,
CCOc1ccc(CN2CCC(Cc3ccccc3)CC2)cc1,inactive,27.4,
